Measurements taken from PubChem BioAssay (NCI).
The panel holds about 79,000 compounds, 15% with a hit somewhere; the sample as a whole holds those more often. Values without a mark were called inactive. The source made the active and inactive calls. Rule as the data show it: active = growth inhibition above about 70%; inactive = the rest.

Legend:
[1] = NCI Yeast Anticancer Drug Screen. Data for the rad50 strain (AID 155);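 also: 0% = growth of vehicle-only cultures of the same strain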; conditions: S. cerevisiae rad50 strain growth inhibition, active compounds read high
Outline: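 Cells are treated with compound, grown, and their growth is then scored against vehicle-only cultures of the same repair-deficient yeast strain.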

[2] = NCI Yeast Anticancer Drug Screen. Data for the mec2-1 strain (AID 157); conditions: S. cerevisiae mec2-1 strain, active compounds read high
Outline: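 Readout is yeast growth inhibition, normalised to vehicle-treated controls, in the mec2-1 strain exposed to compound.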

[3] = NCI Yeast Anticancer Drug Screen. Data for the sgs1 mgt1 strain (AID 161);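 also: 0% = growth of cultures given vehicle only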; conditions: S. cerevisiae sgs1 mgt1 strain, active compounds read high
Outline: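 Growth of a repair-deficient yeast mutant was monitored after compound treatment and expressed as inhibition relative to vehicle-treated cultures.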

[4] = NCI Yeast Anticancer Drug Screen. Data for the cln2 rad14 strain (AID 165);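 also: 0% = growth equal to vehicle treated cultures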; conditions: S. cerevisiae cln2 rad14 strain, active compounds read high
Outline: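 Relative to vehicle controls, growth inhibition of compound-treated cln2 rad14 yeast was recorded.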

[5] = NCI Yeast Anticancer Drug Screen. Data for the bub3 strain (AID 167); conditions: S. cerevisiae bub3 mutant strain, active compounds read high
Outline: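 Part of a panel of yeast mutants defective in DNA damage repair or cell cycle regulation. Each strain is grown with compound, and inhibition is calculated relative to solvent-treated cultures.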

[6] = NCI Yeast Anticancer Drug Screen. Data for the mlh1 rad18 strain (AID 175); conditions: S. cerevisiae mlh1 rad18 strain growth inhibition, active compounds read high
Outline: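 Test agents were incubated with a yeast strain of defined genotype (DNA damage repair defect). Inhibition of growth was derived by comparison with vehicle-exposed cultures.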

[7] = at 5.0 µM (retest, dose inferred, filed as 0.5)
[8] = at 50.0 µM (retest, dose inferred, filed as 5.0)

Row | SMILES | growth inhibition [1, 7] | growth inhibition [1, 8] | growth inhibition ([1]; at 50.0 µM) | growth inhibition [2, 7] | growth inhibition [2, 8] | growth inhibition ([2]; at 50.0 µM) | growth inhibition [3, 7] | growth inhibition [3, 8] | growth inhibition ([3]; at 50.0 µM) | growth inhibition [4, 7] | growth inhibition [4, 8] | growth inhibition ([4]; at 50.0 µM) | growth inhibition [5, 7] | growth inhibition [5, 8] | growth inhibition ([5]; at 50.0 µM) | growth inhibition [6, 7] | growth inhibition [6, 8] | growth inhibition ([6]; at 50.0 µM)
1 | CCCCN=C(c1ccc(O)cc1)c1ccc(OC)cc1O | -4% | 20% | 42.7% | -1% | 15% | 18.6% | -2% | 37% | 64.1% | -3% | 20% | 26.6% | -5% | 42% | 58% | -4% | 22% | 36%
2 | CCCCCCc1cc(C(=O)N/N=C\c2cccc([N+](=O)[O-])c2)c2ccccc2n1 | 0% | -7% | -40.9% | -1% | -2% | -9.2% | 2% | 7% | -19.9% | -5% | -17% | 41% | 0% | 5% | 1.45% | 0% | -7% | -9.4%
3 | CCCC(=O)Oc1ccc(OCc2ccccc2)cc1 | -1% | 55% | -23.8% | -1% | 55% | -15.1% | 0% | 55% | 1.6% | -3% | -15% | -41.8% | 23% | 77% (active) | 75.2% (active) | 0% | 42% | -10.9%
4 | COc1cc2c(c(O)c1C)C(=O)C(Cl)=CC2=O | 99% (active) | 99% (active) | 99.1% (active) | 99% (active) | 99% (active) | 99.2% (active) | 99% (active) | 98% (active) | 99.3% (active) | 98% (active) | 98% (active) | 98.9% (active) | 99% (active) | 99% (active) | 99.2% (active) | 99% (active) | 99% (active) | 99.2% (active)
5 | CS(=O)(=O)OCCN(CCOS(C)(=O)=O)c1ccc(C=Nc2ccc3oc(=O)ccc3c2)cc1 | 32% | 97% (active) | 52.1% | 35% | 95% (active) | 77.1% (active) | 22% | 86% (active) | 65.2% | 13% | 77% (active) | 22.4% | -4% | 14% | 40.1% | 72% (active) | 97% (active) | 88.7% (active)
6 | COc1ccc(C)c2nc3ccccc3nc12 | -119% | 86% (active) | 97% (active) | -42% | 24% | 74.5% (active) | -64% | 51% | 38.7% | -49% | 37% | 56.2% | -58% | 31% | 91.9% (active) | -110% | 67% | 87.7% (active)
7 | Cc1ccc2cc3ccccc3c(-c3ccccc3)c2c1 | 5% | -3% | 10.6% | -13% | -29% | 12.9% | 6% | -61% | -9.35% | 5% | -16% | 37% | -11% | -12% | -1.15% | -2% | 0% | -5.65%
8 | COC(=O)CC1C(=O)OCc2c1cc1n(c2=O)Cc2c-1nc1ccccc1c2OC (stereo not given) | 15% | 77% (active) | 94.4% (active) | 4% | 15% | 9.05% | -4% | -1% | 10% | -12% | -7% | 20.4% | -2% | 11% | 12.7% | 7% | 1% | 51.2%
9 | Cc1ccc(NC(=S)SCc2ccc(Cl)cc2)cc1Br | 48% | 99% (active) | 90.5% (active) | 25% | 99% (active) | 93.2% (active) | 64% | 100% (active) | 91% (active) | 48% | 99% (active) | 89.9% (active) | 65% | 99% (active) | 92.3% (active) | 38% | 99% (active) | 90.8% (active)
10 | CCCCCCCCCCCC(=O)OCCCCC | -5% | 0% | 74.8% (active) | -1% | 1% | 87.3% (active) | -3% | 3% | 65.8% | -1% | -4% | -2.5% | -2% | -4% | 80.6% (active) | -8% | 0% | 87.7% (active)
